Laboratory results as given in PubChem BioAssay (NCI).
This is part of a sample that, as a whole, favours compounds with a hit. Of some 79,000 tested, about 15% had one in any assay. The source made the active and inactive calls. Cut-off read from the data, not from the text of the source: active = growth inhibition above about 70%; inactive = the rest.

Key:
[1] = NCI Yeast Anticancer Drug Screen. Data for the mec2-1 strain (AID 157); conditions: S. cerevisiae mec2-1 strain, active compounds read high
In short: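 mec2-1 yeast strain, carrying an alteration in DNA damage repair or cell cycle control, was exposed to compounds; growth inhibition was measured relative to vehicle-treated controls.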

[2] = NCI Yeast Anticancer Drug Screen. Data for the rad14 strain (AID 159);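 note: 0% = growth of vehicle-treated control cultures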; conditions: S. cerevisiae rad14 strain growth inhibition, active compounds read high
In short: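 A mutant yeast strain defective in DNA damage repair is treated with compound; inhibition of its growth is scored against untreated, vehicle-exposed cultures.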

[3] = NCI Yeast Anticancer Drug Screen. Data for the sgs1 mgt1 strain (AID 161);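 note: 0% = growth of cultures given vehicle only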; conditions: S. cerevisiae sgs1 mgt1 strain, active compounds read high
In short: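 Percent growth inhibition was derived by comparing compound-exposed mutant yeast with vehicle-exposed cultures. The strain carries alterations in DNA damage repair.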

[4] = NCI Yeast Anticancer Drug Screen. Data for the CLN2oe strain (AID 163);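 note: 0% = growth of vehicle-only control cultures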; conditions: S. cerevisiae CLN2oe strain, active compounds read high
In short: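 Yeast cells carrying a defined cell-cycle control alteration were exposed to test compounds. Growth inhibition was scored against vehicle-treated control cultures.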

[5] = NCI Yeast Anticancer Drug Screen. Data for the cln2 rad14 strain (AID 165);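 note: 0% = growth equal to vehicle treated cultures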; conditions: S. cerevisiae cln2 rad14 strain, active compounds read high
In short: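 Yeast carrying cln2 and rad14 alterations (cell cycle control and DNA damage repair) were exposed to compounds. Growth inhibition was measured against vehicle-treated controls.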

[6] = NCI Yeast Anticancer Drug Screen. Data for the bub3 strain (AID 167); conditions: S. cerevisiae bub3 mutant strain, active compounds read high
In short: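 Steps: expose the mutant yeast strain to compound; grow alongside vehicle-treated cultures; measure growth; express inhibition against the vehicle cultures.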

[7] = NCI Yeast Anticancer Drug Screen. Data for the wt2 strain (AID 169);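 note: 0% = growth of vehicle-treated yeast cultures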; conditions: S. cerevisiae wt2 strain growth inhibition, active compounds read high
In short: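 Yeast cells were exposed to test compounds, and growth inhibition was measured relative to vehicle-treated controls.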

[8] = NCI Yeast Anticancer Drug Screen. Data for the mlh1 strain (AID 171);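 note: 0% = growth of vehicle-treated control cultures of the same strain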; conditions: S. cerevisiae mlh1 strain growth inhibition, active compounds read high
In short: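 Yeast carrying a defined genetic alteration in DNA damage repair or cell cycle control were exposed to test compounds. Growth inhibition was measured relative to vehicle-treated controls.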

[9] = NCI Yeast Anticancer Drug Screen. Data for the sgs1 strain (AID 173);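 note: 0% = growth of vehicle-only control cultures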; conditions: S. cerevisiae sgs1 mutant, active compounds read high
In short: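 Yeast mutant strains carrying defined defects in DNA damage repair or cell cycle control were exposed to test compounds. Growth inhibition was scored against vehicle-treated controls.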

[10] = NCI Yeast Anticancer Drug Screen. Data for the mlh1 rad18 strain (AID 175); conditions: S. cerevisiae mlh1 rad18 strain growth inhibition, active compounds read high
In short: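 Growth inhibition of the yeast strain was measured after compound exposure and expressed relative to vehicle-treated controls. The strain carries defined defects in DNA damage repair.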

[11] = NCI Yeast Anticancer Drug Screen. Data for the rad18 strain (AID 177); conditions: S. cerevisiae rad18 mutant growth inhibition, active compounds read high
In short: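 Yeast carrying a defined DNA damage repair alteration were exposed to compounds. Growth inhibition was expressed relative to vehicle-treated controls.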

[12] = NCI Yeast Anticancer Drug Screen. Data for the rad52 strain (AID 147);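 note: 0% = growth of vehicle-treated control cultures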; conditions: S. cerevisiae rad52 mutant growth inhibition, active compounds read high
In short: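 Yeast strain carrying a DNA damage repair alteration was exposed to test compounds. Growth inhibition was measured relative to vehicle-treated controls.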

[13] = NCI Yeast Anticancer Drug Screen. Data for the wt1 strain (AID 149);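 note: 0% = growth of vehicle-treated wt1 cultures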; conditions: S. cerevisiae wt1 strain (SPY 50644) growth inhibition, active compounds read high
In short: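 Compounds are added to wt1 yeast cultures. Growth is then measured. Inhibition is expressed relative to vehicle-treated controls.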

[14] = NCI Yeast Anticancer Drug Screen. Data for the rad50EPP+ strain (AID 151);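 note: 0% = growth of vehicle-treated control cultures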; conditions: S. cerevisiae rad50 mutant strain, active compounds read high
In short: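 Yeast strain carrying rad50 alteration (rad50EPP+) exposed to compounds; growth inhibition measured relative to vehicle-treated controls.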

[15] = NCI Yeast Anticancer Drug Screen. Data for the mgt1 strain (AID 153); conditions: S. cerevisiae mgt1 mutant growth inhibition, active compounds read high
In short: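 Yeast mgt1 strain (DNA repair/cell-cycle alteration panel) exposed to compounds; growth inhibition measured relative to vehicle-treated controls.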

[16] = NCI Yeast Anticancer Drug Screen. Data for the rad50 strain (AID 155);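 note: 0% = growth of vehicle-only cultures of the same strain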; conditions: S. cerevisiae rad50 strain growth inhibition, active compounds read high
In short: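 Inhibition values express reduced yeast growth in compound-treated cultures relative to vehicle-treated controls.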

[17] = at 5.0 µM (retest, dose inferred, filed as 0.5)
[18] = at 50.0 µM (retest, dose inferred, filed as 5.0)

Measured: growth inhibition

O=C(CC(C(=O)O)N1CCOCC1)c1ccccc1 (stereo unspecified)
active: [5]; [17] 81% | [6]; [17] 98% | [7]; at 100.0 µM 71% | [8]; at 100.0 µM 77% | [9]; at 100.0 µM 80% | [11]; at 33.0 µM 80% | [11]; at 100.0 µM 91%
inactive: [1]; [17] -2% | [1]; at 11.0 µM 2% | [1]; at 33.0 µM 31% | [1]; [18] 41% | [1]; at 50.0 µM 12.4% | [1]; at 100.0 µM 66% | [2]; at 1.2 µM -3% | [2]; at 3.7 µM -5% | [2]; at 11.0 µM 0% | [2]; at 33.0 µM 3% | [2]; at 100.0 µM 29% | [3]; [17] -6% | [3]; [18] 54% | [3]; at 50.0 µM 3.3% | [4]; at 1.2 µM -4% | [4]; at 3.7 µM -9% | [4]; at 11.0 µM -10% | [4]; at 33.0 µM -2% | [4]; at 100.0 µM 22% | [5]; [18] 17% | [5]; at 50.0 µM -16.2% | [6]; at 1.2 µM -16% | [6]; at 3.7 µM -17% | [6]; at 11.0 µM -8% | [6]; at 33.0 µM 29% | [6]; [18] 60% | [6]; at 50.0 µM 21.3% | [6]; at 100.0 µM 68% | [7]; at 1.2 µM -4% | [7]; at 3.7 µM -3% | [7]; at 11.0 µM 0% | [7]; at 33.0 µM 31% | [8]; at 1.2 µM -3% | [8]; at 3.7 µM -3% | [8]; at 11.0 µM 4% | [8]; at 33.0 µM 37% | [9]; at 1.2 µM 0% | [9]; at 3.7 µM 5% | [9]; at 11.0 µM 19% | [9]; at 33.0 µM 56% | [10]; [17] 10% | [10]; [18] 47% | [10]; at 50.0 µM 47.9% | [11]; at 1.2 µM -1% | [11]; at 3.7 µM 5% | [11]; at 11.0 µM 28%

COC1=C(OC)C(=O)C(Sc2ccc3ccccc3c2)=CC1=O
inactive: [12]; at 1.2 µM -19% | [12]; at 3.7 µM -19% | [12]; at 11.0 µM 56% | [13]; at 1.2 µM -73% | [13]; at 3.7 µM -61% | [13]; at 11.0 µM -13% | [14]; at 1.2 µM -29% | [14]; at 3.7 µM -10% | [14]; at 11.0 µM 67% | [15]; at 1.2 µM -46% | [15]; at 3.7 µM -47% | [15]; at 11.0 µM 8% | [16]; at 1.2 µM -15% | [16]; at 3.7 µM 0% | [16]; [17] 17% | [16]; at 11.0 µM 19% | [1]; at 1.2 µM -69% | [1]; at 3.7 µM -40% | [1]; [17] 29% | [1]; at 11.0 µM 19% | [2]; at 1.2 µM -18% | [2]; at 3.7 µM -8% | [2]; at 11.0 µM 64% | [3]; [17] 5% | [4]; at 1.2 µM 5% | [4]; at 3.7 µM 19% | [4]; at 11.0 µM 45% | [5]; [17] 4% | [5]; [18] -12% | [6]; at 1.2 µM -11% | [6]; at 3.7 µM 0% | [6]; [17] 3% | [6]; at 11.0 µM -3% | [7]; at 1.2 µM -35% | [7]; at 3.7 µM -43% | [7]; at 11.0 µM 33% | [8]; at 1.2 µM -39% | [8]; at 3.7 µM -38% | [8]; at 11.0 µM 25% | [9]; at 1.2 µM -25% | [9]; at 3.7 µM -17% | [9]; at 11.0 µM 23% | [10]; [17] 47% | [11]; at 1.2 µM -36% | [11]; at 3.7 µM -25% | [11]; at 11.0 µM 58%
active: [12]; at 33.0 µM 93% | [12]; at 100.0 µM 92% | [13]; at 33.0 µM 94% | [13]; at 100.0 µM 92% | [14]; at 33.0 µM 95% | [14]; at 100.0 µM 97% | [15]; at 33.0 µM 94% | [15]; at 100.0 µM 92% | [16]; at 33.0 µM 92% | [16]; [18] 97% | [16]; at 50.0 µM 89.4% | [16]; at 100.0 µM 83% | [1]; at 33.0 µM 95% | [1]; [18] 98% | [1]; at 50.0 µM 93.3% | [1]; at 100.0 µM 89% | [2]; at 33.0 µM 96% | [2]; at 100.0 µM 93% | [3]; [18] 80% | [3]; at 50.0 µM 91.8% | [4]; at 33.0 µM 85% | [4]; at 100.0 µM 87% | [5]; at 50.0 µM 85.8% | [6]; at 33.0 µM 89% | [6]; [18] 79% | [6]; at 50.0 µM 91.2% | [6]; at 100.0 µM 87% | [7]; at 33.0 µM 96% | [7]; at 100.0 µM 94% | [8]; at 33.0 µM 95% | [8]; at 100.0 µM 95% | [9]; at 33.0 µM 93% | [9]; at 100.0 µM 93% | [10]; [18] 96% | [10]; at 50.0 µM 89.6% | [11]; at 33.0 µM 92% | [11]; at 100.0 µM 87%
